Data reported in PubChem BioAssay AID1159580 (chemical genetic matrix, 2015).
Where “and” joins values, the source holds several entries; their conditions need not be identical. Equal entries are not always repeated. Out of some 5,500 compounds screened, about 2,000 (36%) were called active. Inconclusive results (about 18%) are left out. No stated cut-off is given here; in the data, active means normalized growth mostly below about 0.91 (no sharp cut-off); inconclusive means no clear call, values can overlap the other calls; inactive means mostly above about 0.92. Some of the results follow.

Experiment: chemical genetic growth profiling, strain panel (AID 1159580);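 further: tested at 20 µM; growth read once vehicle control cultures reached saturation at 30 °C; 1 = growth at the plate median or of vehicle wells; lower values mean less growth of the strain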
Details: S. cerevisiae deletion strains, growth OD

Measured: normalized growth

CC(Oc1ccccc1)C(=O)N[C@@H]1C(=O)N2[C@@H]1SC(C)(C)[C@@H]2C(=O)O (some centres not stated)
inactive: locus YAL013W, strain DEP1, active compounds read low 1.01 | locus YAL021C, strain ccr4, active compounds read low 1 | locus YAL026C, strain drs2, active compounds read low 1.01 | locus YAL030W, strain snc1, active compounds read low 0.987 | locus YBL061C, strain skt5, active compounds read low 1 | locus YBR009C, strain hhf1, active compounds read low 0.997 | locus YBR021W, strain FUR4, active compounds read low 0.999 | locus YBR023C, strain chs3, active compounds read low 0.998 | locus YBR171W, strain sec66, active compounds read low 0.984 | locus YBR229C, strain ROT2, active compounds read low 1.01 | locus YBR231C, strain swc5, active compounds read low 0.995 | locus YBR279W, strain paf1, active compounds read low 1.01 | locus YCL011C, strain gbp2, active compounds read low 0.988 | locus YCL016C, strain dcc1, active compounds read low 0.988 | locus YCL029C, strain bik1, active compounds read low 1.04 | locus YCL061C, strain MRC1, active compounds read low 0.998 | locus YCL069W, strain vba3, active compounds read low 0.981 | locus YCR088W, strain abp1, active compounds read low 0.995 | locus YDL005C, strain med2, active compounds read low 0.999 | locus YDL035C, strain GPR1, active compounds read low 1.01 | locus YDL040C, strain nat1, active compounds read low 0.995 | locus YDL074C, strain BRE1, active compounds read low 1.01 | locus YDL101C, strain DUN1, active compounds read low 1.02 | locus YDL134C, strain PPH21, active compounds read low 1.02 | locus YDL185W, strain tfp1, active compounds read low 1.02 | locus YDL192W, strain arf1, active compounds read low 1.02 | locus YDR001C, strain nth1, active compounds read low 0.994 | locus YDR069C, strain doa4, active compounds read low 1 | locus YDR101C, strain arx1, active compounds read low 1.01 | locus YDR137W, strain rgp1, active compounds read low 1 | locus YDR150W, strain NUM1, active compounds read low 1.01 | locus YDR159W, strain sac3, active compounds read low 1.02 | locus YDR162C, strain NBP2, active compounds read low 1.02 | locus YDR195W, strain ref2 1 | locus YDR297W, strain sur2, active compounds read low 0.994 | locus YDR318W, strain mcm21, active compounds read low 1.03 | locus YDR334W, strain swr1, active compounds read low 0.995 | locus YDR335W, strain msn5, active compounds read low 0.996 | locus YDR388W, active compounds read low 1.02 | locus YDR392W, strain spt3, active compounds read low 0.947 | locus YDR502C, strain sam2, active compounds read low 1.01 | locus YEL003W, strain gim4, active compounds read low 0.993 | locus YEL037C, strain rad23, active compounds read low 0.997 | locus YEL061C, strain CIN8 (second series), active compounds read low 0.988 | locus YEL061C, strain CIN8, active compounds read low 1.01 | locus YER015W, strain faa2, active compounds read low 1 | locus YER016W, strain bim1, active compounds read low 1 | locus YER110C, active compounds read low 1.03 | locus YER111C, strain swi4, active compounds read low 1.01 | locus YER155C, strain BEM2 (second series), active compounds read low 0.994 | locus YER155C, strain BEM2, active compounds read low 0.998 | locus YER167W, strain BCK2, active compounds read low 1.01 | locus YFR010W, strain ubp6, active compounds read low 0.997 | locus YGL078C, strain dbp3, active compounds read low 1.02 | locus YGL086W, strain mad1, active compounds read low 1.01 | locus YGL167C, strain pmr1, active compounds read low 0.999 | locus YGL173C, strain kem1, active compounds read low 1.01 | locus YGL227W, strain vid30, active compounds read low 0.988 | locus YGL240W, strain doc1, active compounds read low 1 | locus YGL248W, strain PDE1, active compounds read low 1.01 | locus YGL253W, strain hxk2, active compounds read low 0.994 | locus YGR078C, strain PAC10, active compounds read low 1.01 | locus YGR135W, strain pre9, active compounds read low 1.02 | locus YGR229C, strain SMI1, active compounds read low 0.999 | locus YGR252W, strain gcn5, active compounds read low 0.994 | locus YHR013C, strain ard1, active compounds read low 0.984 | locus YHR027C, strain rpn1, active compounds read low 0.999 | locus YHR030C, strain SLT2, active compounds read low 1.01 and 1.04 | locus YHR079C, strain IRE1 (second series), active compounds read low 1.02 | locus YHR079C, strain IRE1, active compounds read low 0.999 | locus YHR094C, strain hxt1, active compounds read low 1.02 | locus YHR129C, strain ARP1, active compounds read low 1.01 | locus YHR142W, strain chs7, active compounds read low 0.979 | locus YHR200W, strain rpn10, active compounds read low 1.02 | locus YIL066C, strain RNR3, active compounds read low 1.01 | locus YIL073C, strain SPO22, active compounds read low 1.06 | locus YIL125W, strain kgd1, active compounds read low 1.01 | locus YIR030C, strain dcg1, active compounds read low 1.02 | locus YJL092W, strain hpr5, active compounds read low 0.993 | locus YJL095W, strain BCK1 (second series), active compounds read low 0.995 | locus YJL095W, strain BCK1, active compounds read low 1.04 | locus YJL115W, strain asf1, active compounds read low 0.999 | locus YJL129C, strain trk1, active compounds read low 1 | locus YJL134W, strain LCB3, active compounds read low 1.01 | locus YJL154C, strain vps35, active compounds read low 0.991 | locus YJL164C, strain tpk1, active compounds read low 0.999 | locus YJL166W, strain qcr8, active compounds read low 0.986 | locus YJL168C, strain set2, active compounds read low 1.02 | locus YJL187C, strain SWE1 (second series), active compounds read low 1.02 | locus YJL187C, strain SWE1, active compounds read low 0.997 | locus YJR043C, strain POL32, active compounds read low 1.01 | locus YJR066W, strain TOR1, active compounds read low 0.966
